The source of these data is the supplement of paper PMC3545927.

Some of the results follow. The true hit rate is not given.

For the experiment, the target named is furin, P09958. As to the kind of experiment: furin cleavage Z-score vs untreated control; higher = more cleavage, active = 3.5 or more, inactive = 1 or less, 8 variable residues between constant flanks. A digest of the protocol:
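In 50 mM HEPES pH 7.5 with CaCl2 and NaCl, purified furin was incubated with bead-anchored 8-mer peptide–cDNA fusions at 1:10 enzyme:substrate in 0.01 ml. Incubation times were 7.5, 15 and 30 min. DNA set free by cleavage was adapter-tagged by PCR and sequenced, with read counts taken as abundance. Log counts relative to furin-free reactions, after lowess adjustment and median absolute deviation scaling, form the cleavage Z-score.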

Sequence of furin, P09958 (P09958 whole entry, the tested form may be a part): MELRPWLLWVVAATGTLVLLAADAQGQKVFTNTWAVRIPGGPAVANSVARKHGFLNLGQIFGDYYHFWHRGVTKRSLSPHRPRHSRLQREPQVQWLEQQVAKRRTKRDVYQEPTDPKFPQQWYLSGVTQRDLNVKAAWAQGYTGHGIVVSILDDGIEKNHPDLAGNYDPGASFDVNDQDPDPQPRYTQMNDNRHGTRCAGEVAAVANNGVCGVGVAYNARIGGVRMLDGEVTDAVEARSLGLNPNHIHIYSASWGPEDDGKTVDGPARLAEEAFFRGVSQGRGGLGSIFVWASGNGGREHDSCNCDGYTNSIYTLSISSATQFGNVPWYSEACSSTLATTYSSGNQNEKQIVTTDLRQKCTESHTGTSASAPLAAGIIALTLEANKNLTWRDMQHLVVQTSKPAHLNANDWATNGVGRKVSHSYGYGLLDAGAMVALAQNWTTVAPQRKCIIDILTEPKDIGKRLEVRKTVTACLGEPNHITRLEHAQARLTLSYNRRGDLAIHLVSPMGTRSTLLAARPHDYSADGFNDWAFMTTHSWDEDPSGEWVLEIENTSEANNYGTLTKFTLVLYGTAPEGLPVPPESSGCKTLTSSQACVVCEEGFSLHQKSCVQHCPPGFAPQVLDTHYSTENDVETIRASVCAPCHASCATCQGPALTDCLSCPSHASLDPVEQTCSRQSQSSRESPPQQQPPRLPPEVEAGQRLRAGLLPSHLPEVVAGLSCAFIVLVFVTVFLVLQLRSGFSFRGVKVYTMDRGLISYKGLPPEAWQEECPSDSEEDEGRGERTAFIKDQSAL

CALTESTLSTAGNASASA [HC1328]: the “furin cleavage Z-score” value runs as follows: (7.5 min) -0.00854 (inactive); (15 min) 0.199 (inactive); (30 min) 1.01.
The like results for CAHRSRKAKEAGNASASA [FS-1010] were, in that order, 1.54, 0.417 (inactive) and 1.2.
The matching figures for CAQAGRSRKEAGNASASA [FS-950]: 0.322 (inactive), -1.35 (inactive) and 0.565 (inactive).
As to CAHPHRTKREAGNASASA [FS-795], the “furin cleavage Z-score” value (7.5 min) was 11.5 (active), the “furin cleavage Z-score” value (15 min) was 12 (active) and the “furin cleavage Z-score” value (30 min) is 10.4 (active).
The like results for CAREKKAALEAGNASASA [FS-2656] were, in that order, -1.1 (inactive), 1.19 and 0.78 (inactive).
The matching figures for CAHPKQEKRSAGNASASA [FS-1209]: -0.192 (inactive), 1 (inactive) and 1.55.
With CALTERTKREAGNASASA [FS-1138], the “furin cleavage Z-score” value is, setting by setting: (7.5 min) 12.3 (active); (15 min) 13 (active); (30 min) 9.22 (active).
The like results for CAHPHRQRKEAGNASASA [FS-1009] were, in that order, 2.12, 4.93 (active) and 2.5.
The matching figures for CAVPHPNIEEAGNASASA [HC839]: 0.645 (inactive), -1.08 (inactive) and 0.089 (inactive).
The matching figures for CAHPKRAVREAGNASASA [FS-2864]: 8.59 (active), 8.52 (active) and 7.41 (active).
On to CAVIAPAVQTAGNASASA [HC1033], for which the “furin cleavage Z-score” value is 0.392 (inactive) (7.5 min), 0.329 (inactive) (15 min) and 0.692 (inactive) (30 min).
The matching figures for CAFFTELDGVAGNASASA [HC1221]: -0.975 (inactive), -0.00103 (inactive) and -0.854 (inactive).
The like results for CAEVPCHRPFAGNASASA [HC2407] were, in that order, -0.191 (inactive), 0.106 (inactive) and 0.623 (inactive).
For the sequence CAECVVCCSMAGNASASA [HC2140], the “furin cleavage Z-score” value (7.5 min) was 0.85 (inactive), the “furin cleavage Z-score” value (15 min) came out at 1.09 and the “furin cleavage Z-score” value (30 min) is -0.883 (inactive).
In the case of CAEVPCHRPYAGNASASA [HC2409], the “furin cleavage Z-score” value by setting is: (7.5 min) 0.869 (inactive); (15 min) -0.249 (inactive); (30 min) 1.01.
For CAEVVTSCWVAGNASASA [HC2220], the “furin cleavage Z-score” value is -1.37 (inactive) (7.5 min), 0.202 (inactive) (15 min) and -0.78 (inactive) (30 min).
As to CAVVCCSRSYAGNASASA [HC2053], the “furin cleavage Z-score” value is -1.24 (inactive) (7.5 min), -0.358 (inactive) (15 min) and 0.798 (inactive) (30 min).
Take CACVCCSMSYAGNASASA [HC2000]: the “furin cleavage Z-score” value was -0.467 (inactive) (7.5 min), -0.374 (inactive) (15 min) and 0.0175 (inactive) (30 min).
The matching figures for CAANRRDVRLAGNASASA [FS-322]: 0.0384 (inactive), -1.82 (inactive) and 1.41.
The matching figures for CASPSRTKRLAGNASASA [FS-870]: 7.89 (active), 8.76 (active) and 6.67 (active).
The matching figures for CASNQRPKRLAGNASASA [FS-298]: 5.25 (active), 8.19 (active) and 7.26 (active).
CAGKKRTVEMAGNASASA [FS-2861]: the “furin cleavage Z-score” value (7.5 min) is -0.948 (inactive), the “furin cleavage Z-score” value (15 min) was 0.0508 (inactive) and the “furin cleavage Z-score” value (30 min) is -1.47 (inactive).
The like results for CAMKKRTKRLAGNASASA [FS-365] were, in that order, 9.31 (active), 8.89 (active) and 7.26 (active).
The like results for CAMWKCLIRLAGNASASA [HC964] were, in that order, 0.587 (inactive), 2.14 and 2.
The matching figures for CAEVVCHRPSAGNASASA [HC2350]: -0.3 (inactive), 0.778 (inactive) and 0.34 (inactive).
As for CADWMEECSQAGNASASA [HC1808], the “furin cleavage Z-score” value runs as follows: (7.5 min) 0.73 (inactive); (15 min) -0.408 (inactive); (30 min) -0.438 (inactive).
Turning to CAVVCCSMSMAGNASASA [HC2086], the “furin cleavage Z-score” value is, setting by setting: (7.5 min) 0.14 (inactive); (15 min) -1.35 (inactive); (30 min) 0.14 (inactive).
Consider CAGWLRSKKAAGNASASA [FS-1530], for which the “furin cleavage Z-score” value was -0.625 (inactive) (7.5 min), -0.994 (inactive) (15 min) and -0.39 (inactive) (30 min).
The matching figures for CAVTQRSKRAAGNASASA [FS-388]: 10.4 (active), 9.15 (active) and 7.46 (active).
For CAVPQSFQVAAGNASASA [HC770], the “furin cleavage Z-score” value was -0.249 (inactive) (7.5 min), -1.95 (inactive) (15 min) and -0.519 (inactive) (30 min).
The matching figures for CAPSQRSKRPAGNASASA [FS-477]: -0.582 (inactive), 0.273 (inactive) and -0.55 (inactive).
Consider CAHPQRSKKAAGNASASA [FS-248], for which the “furin cleavage Z-score” value runs as follows: (7.5 min) -0.0765 (inactive); (15 min) 0.432 (inactive); (30 min) 1.4.
For the sequence CATQQRSKRAAGNASASA [FS-1496], the “furin cleavage Z-score” value (7.5 min) is 7.63 (active), the “furin cleavage Z-score” value (15 min) is 7.61 (active) and the “furin cleavage Z-score” value (30 min) was 6.89 (active).
The like results for CAGRKPARLIAGNASASA [HC1447] were, in that order, -1.48 (inactive), -1.33 (inactive) and -0.697 (inactive).
The like results for CARHVRISRSAGNASASA [FS-708] were, in that order, 10.5 (active), 10.5 (active) and 7.87 (active).
Turning to CARHVRSYNHAGNASASA [FS-2026], the “furin cleavage Z-score” value by setting is: (7.5 min) 0.349 (inactive); (15 min) 0.971 (inactive); (30 min) 3.01.
Consider CAPAGRISRSAGNASASA [FS-835], for which the “furin cleavage Z-score” value is 6.15 (active) (7.5 min), 10.5 (active) (15 min) and 8.23 (active) (30 min).
As to CAIPLVGAPLAGNASASA [HC229], the “furin cleavage Z-score” value by setting is: (7.5 min) -1.25 (inactive); (15 min) -1.1 (inactive); (30 min) -0.498 (inactive).
The like results for CAYGVGSSIAAGNASASA [HC512] were, in that order, -0.889 (inactive), -1.2 (inactive) and 0.412 (inactive).
In the case of CAKCPRQRRAAGNASASA [FS-445], the “furin cleavage Z-score” value runs as follows: (7.5 min) 7.55 (active); (15 min) 6.15 (active); (30 min) 7.23 (active).
The matching figures for CALRPRQRRAAGNASASA [FS-360]: 7.42 (active), 7.73 (active) and 6.07 (active).
Regarding CAQRQKKVTFAGNASASA [HC1394], the “furin cleavage Z-score” value is, setting by setting: (7.5 min) 1.32; (15 min) -2.05 (inactive); (30 min) -3.25 (inactive).
The matching figures for CALDPQARVAAGNASASA [HC1493]: -1.42 (inactive), -2.18 (inactive) and -0.348 (inactive).
The like results for CAQRQRAKRNAGNASASA [FS-1252] were, in that order, 13.8 (active), 13.3 (active) and 10.1 (active).
On to CALRLRGPRAAGNASASA [FS-943], for which the “furin cleavage Z-score” value (7.5 min) was 4.69 (active), the “furin cleavage Z-score” value (15 min) stood at 3.33 and the “furin cleavage Z-score” value (30 min) is 3.8 (active).
Consider CAKCPCQVPSAGNASASA [HC1216], for which the “furin cleavage Z-score” value (7.5 min) is 0.69 (inactive), the “furin cleavage Z-score” value (15 min) is 0.244 (inactive) and the “furin cleavage Z-score” value (30 min) was -0.458 (inactive).
The matching figures for CALTPLRDWAAGNASASA [HC637]: -0.181 (inactive), 1.58 and -0.616 (inactive).
